Values joined by “and” are separate entries in the source; they are usually repeats but may differ in a detail not shown here. Equal entries are not always repeated. Values without a mark were called inactive. Results filed as inconclusive are left out. A call without a number means that no potency is given here. Active and inactive are the calls of the source. Unless noted, the call rests on the fitted dose curve; in most records, active means well fitted inhibition curve with a large enough effect; inconclusive means small, poorly fitted or top-dose-only effect; inactive means flat fitted curve, though single readings scatter.

For one assay, the system named is JCK. The assay is described as follows: qHTS profiling for inhibitors of Plasmodium falciparum proliferation (AID 504749). Further: nearly all actives have a fitted effect of over 60% in size. Particulars: P. falciparum in erythrocytes, SYBR Green DNA, 72 h; series mostly up to 28.7 µM. The method in brief:
(§1)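 Each compound contacts P. falciparum-infected red blood cells for 72 h at 37 C; lysis buffer (Tris, EDTA, saponin, Triton X, SYBR Green I) is added and fluorescence measured next morning; values normalized to controls.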
For `C[N+]1([O-])[C@@H]2CC(OC(=O)[C@@H](CO)c3ccccc3)C[C@@H]1[C@H]1O[C@H]12` (some centres not stated), the Potency result is “inactive”.

For `ClC1=C(Cl)C2(Cl)C3C4CC(C5OC45)C3C1(Cl)C2(Cl)Cl` (configuration not stated), the Potency entry was “inactive”.

`CCNC[C@H](O)c1cccc(O)c1`: the Potency entry was “inactive”.

The next assay deals with N140. The assay is described as above. The note with it: P. falciparum in erythrocytes, SYBR Green DNA, 72 h; series mostly up to 28.7 µM. The method in brief: as §1
On to `C[N+]1([O-])[C@@H]2CC(OC(=O)[C@@H](CO)c3ccccc3)C[C@@H]1[C@H]1O[C@H]12` (some centres not stated), for which the Potency entry was “inactive”.

For `ClC1=C(Cl)C2(Cl)C3C4CC(C5OC45)C3C1(Cl)C2(Cl)Cl` (configuration not stated), the Potency entry was “inactive”.

`CCNC[C@H](O)c1cccc(O)c1`: the Potency entry is “inactive”.

The next assay relates to P93_24. The assay is described as above. Particulars: P. falciparum in erythrocytes, SYBR Green DNA, 72 h; series mostly up to 28.7 µM. In short, it runs like this:
as §1
`C[N+]1([O-])[C@@H]2CC(OC(=O)[C@@H](CO)c3ccccc3)C[C@@H]1[C@H]1O[C@H]12` (some centres not stated): the Potency result is “inactive”.

As to `ClC1=C(Cl)C2(Cl)C3C4CC(C5OC45)C3C1(Cl)C2(Cl)Cl` (configuration not stated), the Potency result was “inactive”.

In the case of `CCNC[C@H](O)c1cccc(O)c1`, the Potency result is “inactive”.

Another assay deals with PAD. The assay is described as above. Particulars: P. falciparum in erythrocytes, SYBR Green DNA, 72 h; series mostly up to 28.7 µM. The method in brief:
as §1
With `C[N+]1([O-])[C@@H]2CC(OC(=O)[C@@H](CO)c3ccccc3)C[C@@H]1[C@H]1O[C@H]12` (some centres not stated), the Potency entry was “inactive”.

For `ClC1=C(Cl)C2(Cl)C3C4CC(C5OC45)C3C1(Cl)C2(Cl)Cl` (configuration not stated), the Potency entry is “inactive”.

For the compound `CCNC[C@H](O)c1cccc(O)c1`, the Potency result is “inactive”.

In the next assay the test system is PC15. Described as above. The note with it: P. falciparum in erythrocytes, SYBR Green DNA, 72 h; series mostly up to 28.7 µM. In short, it runs like this:
as §1
Take `C[N+]1([O-])[C@@H]2CC(OC(=O)[C@@H](CO)c3ccccc3)C[C@@H]1[C@H]1O[C@H]12` (some centres not stated): the Potency entry was “inactive”.

For `ClC1=C(Cl)C2(Cl)C3C4CC(C5OC45)C3C1(Cl)C2(Cl)Cl` (configuration not stated), the Potency entry is “inactive”.

Consider `CCNC[C@H](O)c1cccc(O)c1`, for which the Potency result was “inactive”.

A further assay relates to PC26. The description is as above. The note with it: P. falciparum in erythrocytes, SYBR Green DNA, 72 h; series mostly up to 28.7 µM. In short, it runs like this: as §1
With `C[N+]1([O-])[C@@H]2CC(OC(=O)[C@@H](CO)c3ccccc3)C[C@@H]1[C@H]1O[C@H]12` (some centres not stated), the Potency result is “inactive”.

For the compound `ClC1=C(Cl)C2(Cl)C3C4CC(C5OC45)C3C1(Cl)C2(Cl)Cl` (configuration not stated), the Potency entry is “inactive”.

Regarding `CCNC[C@H](O)c1cccc(O)c1`, the Potency entry is “inactive”.

The subject of another assay is PC49. Described as above. The note with it: P. falciparum in erythrocytes, SYBR Green DNA, 72 h; series mostly up to 28.7 µM. In short, it runs like this: as §1
Take `C[N+]1([O-])[C@@H]2CC(OC(=O)[C@@H](CO)c3ccccc3)C[C@@H]1[C@H]1O[C@H]12` (some centres not stated): the Potency result is “inactive”.

Turning to `ClC1=C(Cl)C2(Cl)C3C4CC(C5OC45)C3C1(Cl)C2(Cl)Cl` (configuration not stated), the Potency result is “inactive”.

Turning to `CCNC[C@H](O)c1cccc(O)c1`, the Potency entry was “inactive”.

The next assay relates to SC27B. Described as above. The note with it: P. falciparum in erythrocytes, SYBR Green DNA, 72 h; series mostly up to 28.7 µM. In short, it runs like this: as §1
Consider `C[N+]1([O-])[C@@H]2CC(OC(=O)[C@@H](CO)c3ccccc3)C[C@@H]1[C@H]1O[C@H]12` (some centres not stated), for which the Potency result is “inactive”.

With `ClC1=C(Cl)C2(Cl)C3C4CC(C5OC45)C3C1(Cl)C2(Cl)Cl` (configuration not stated), the Potency result was “inactive”.

Regarding `CCNC[C@H](O)c1cccc(O)c1`, the Potency result was “inactive”.

The test system of the next assay is TAB109. The description is as above. Particulars: P. falciparum in erythrocytes, SYBR Green DNA, 72 h; series mostly up to 12.8 µM. In short, it runs like this: as §1
`C[N+]1([O-])[C@@H]2CC(OC(=O)[C@@H](CO)c3ccccc3)C[C@@H]1[C@H]1O[C@H]12` (some centres not stated): the Potency entry is “inactive”.

Take `ClC1=C(Cl)C2(Cl)C3C4CC(C5OC45)C3C1(Cl)C2(Cl)Cl` (configuration not stated): the Potency entry is “inactive”.

On to `CCNC[C@H](O)c1cccc(O)c1`, for which the Potency entry was “inactive”.

The next assay concerns TAB165. The assay is described as above. Particulars: P. falciparum in erythrocytes, SYBR Green DNA, 72 h; series mostly up to 28.7 µM. In short, it runs like this: as §1
As for `C[N+]1([O-])[C@@H]2CC(OC(=O)[C@@H](CO)c3ccccc3)C[C@@H]1[C@H]1O[C@H]12` (some centres not stated), the Potency entry was “inactive”.

Take `ClC1=C(Cl)C2(Cl)C3C4CC(C5OC45)C3C1(Cl)C2(Cl)Cl` (configuration not stated): the Potency entry is “inactive”.

Consider `CCNC[C@H](O)c1cccc(O)c1`, for which the Potency result is “inactive”.

The target of another assay is Nuclear receptor subfamily 1 group I member 2 (Rattus norvegicus) (UniProt Q9R1A7). The assay is described as follows: qHTS assay for small molecule activators of the rat pregnane X receptor (rPXR) signaling pathway (AID 651751; call rule not given here). The note with it: rPXR reporter cells, luciferase (One-Glo), 24 h. On the technique in general: In qHTS, concentration-response curves come from the screen itself.
Chain of Nuclear receptor subfamily 1 group I member 2 (Rattus norvegicus) (Q9R1A7 whole entry, looked up): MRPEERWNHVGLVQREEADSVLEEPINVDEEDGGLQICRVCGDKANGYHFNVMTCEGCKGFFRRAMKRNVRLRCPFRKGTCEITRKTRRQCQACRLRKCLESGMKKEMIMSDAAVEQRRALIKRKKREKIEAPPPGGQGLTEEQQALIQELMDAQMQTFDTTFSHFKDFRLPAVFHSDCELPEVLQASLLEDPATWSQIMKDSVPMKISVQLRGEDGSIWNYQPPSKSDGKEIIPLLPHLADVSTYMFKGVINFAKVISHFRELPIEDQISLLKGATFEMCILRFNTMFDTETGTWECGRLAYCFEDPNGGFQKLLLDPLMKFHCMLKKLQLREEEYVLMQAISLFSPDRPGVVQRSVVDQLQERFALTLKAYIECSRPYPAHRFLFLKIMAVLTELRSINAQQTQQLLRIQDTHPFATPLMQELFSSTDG
On to `CCOCN(C(=O)CCl)c1c(C)cccc1CC`, for which the max response is -4.5% and -5.56%.

`ClC(Cl)=C(c1ccc(Cl)cc1)c1ccc(Cl)cc1`: the max response was 1.57% and 5.61% and 0.401%.

For the compound `ClC1=C(Cl)C2(Cl)C3C4C=CC(C4)C3C1(Cl)C2(Cl)Cl` (configuration not stated), the max response is 5.53%.

As for `O=C(O)COc1ccc(Cl)cc1Cl`, the max response was -0.13% [middle of 4 runs].

For `COC(=O)NC(=S)Nc1ccccc1NC(=S)NC(=O)OC`, the max response is 13.9% and 14.6%.

`C/C=C/c1ccc2c(c1)OCO2`: the max response is 0.551%.

Take `COP(=S)(OC)Oc1ccc([N+](=O)[O-])cc1`: the max response is 8.93% and 0.334%.

For the compound `C=CCc1ccc(OC)cc1`, the max response is 0.607%.

Take `ClC1=C(Cl)C2(Cl)C3C(Cl)C=CC3C1(Cl)C2(Cl)Cl` (configuration not stated): the max response is -2.14%.

Regarding `c1ccc(N=Nc2ccccc2)cc1`, the max response was -2.25% and 1.3%.

On to `CCc1cccc(CC)c1N(COC)C(=O)CCl`, for which the max response was -3.94% and -1.3%.

Tested on in another assay: not listed separately
Description: qHTS assay for small molecule activators of the human pregnane X receptor (PXR) signaling pathway (AID 720659; call rule not given here). The note with it: DPX-2 HepG2 CYP3A4-luciferase, 24 h; series mostly up to 92.3 µM.
As to `O=C(O)COc1ccc(Cl)cc1Cl`, the result was inactive.

Consider `C/C=C/c1ccc2c(c1)OCO2`, for which the compound was classed as inactive.

For `COP(=S)(OC)Oc1ccc([N+](=O)[O-])cc1`, the compound was classed as inactive.

Consider `C=CCc1ccc(OC)cc1`, for which the call was inactive.

Turning to `ClC1=C(Cl)C2(Cl)C3C(Cl)C=CC3C1(Cl)C2(Cl)Cl` (configuration not stated), the compound was called inactive.

Regarding `c1ccc(N=Nc2ccccc2)cc1`, the compound was classed as inactive.

The record behind these values is PubChem BioAssay (NCATS).
